Bioassay records as filed in PubChem.
KB-3-1 cytotox: qHTS assay for MDR1-selective chemotherapeutics: Primary screen using the parental adenocarcinoma cell KB-3-1; 400,000 compounds, 1.4% hits; Potency, µM (top dose mostly 46.1 µM), most hits filed as cytotoxic; KB-3-1 viability, CellTiter-Glo ATP luminescence, 72 h; also: % is scaled to controls: 0 for no effect and ±100 for the full control effect; nearly all actives have a fitted effect of over 60% in size
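Parental KB-3-1 viability, qHTS format: 72 h compound exposure, 37 °C; CellTiter-Glo; media-only wells and DMSO plates as controls; concentration-effect fits on corrected data.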
MCF10A rereplic: A quantitative high throughput screen for small molecules that induce DNA re-replication in MCF 10a normal breast cells; AID 624296, 2012; 350,000 compounds, 2.9% hits; MCF 10A DNA re-replication, Hoechst nuclear intensity, 48 h; Potency, µM (titrated, usually from 46.1 µM), without a hit: at the top dose activity, positive = re-replication, usual class: activators; also: % of control where 0% means no effect; nearly all actives have a fitted effect of over 50% in size
RGS4 inhibitor: Inhibitors of Regulator of G Protein Signaling (RGS) 4: qHTS; Regulator of G-protein signaling 4 (Homo sapiens), P49798; Transcreener GDP fluorescence polarization, RGS4-accelerated GTP hydrolysis; Potency, µM (doses to about 114 µM), for the others: top-dose activity change, negative = inhibition, most hits filed as inhibitors; 390,000 compounds, 0.039% hits; also: % is scaled to controls: 0 for no effect and ±100 for the full control effect; nearly all actives have a fitted effect of over 75% in size
Target sequence (P49798 whole entry, looked up): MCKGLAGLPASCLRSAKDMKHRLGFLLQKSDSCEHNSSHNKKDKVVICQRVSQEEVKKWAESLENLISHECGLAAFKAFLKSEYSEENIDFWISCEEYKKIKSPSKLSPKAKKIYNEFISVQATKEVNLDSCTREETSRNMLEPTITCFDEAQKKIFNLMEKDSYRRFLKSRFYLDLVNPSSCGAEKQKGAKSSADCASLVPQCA
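MLSMR compounds (23 nl, pin-transferred) preincubated 10 min at room temperature with a 500nM (2x) first reagent, then RGS4 at 900nM (2x) plus Transcreener GDP mix added; fluorescence polarization (620/688 nm) read before and after 90 min at 30 °C.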
KB-V1 cytotox: qHTS assay for MDR1-selective chemotherapeutics: Primary screen using the drug-selected MDR subline cells KB-V1; 400,000 compounds, 3.4% hits; Potency, µM (highest dose often 46.1 µM), actives largely listed as cytotoxic; KB-V1 MDR cells viability, CellTiter-Glo, 72 h; AID 1347076, 2019; also: % is scaled to controls: 0 for no effect and ±100 for the full control effect; nearly all actives have a fitted effect of over 60% in size
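Potencies derive from concentration-effect curves fitted to normalized luminescence (CellTiter-Glo) of KB-V1 cells treated for 72 h at 37 degrees C in phenol-red-free DMEM containing 10% FBS.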
SW480 rerep: A quantitative high throughput screen for small molecules that induce DNA re-replication in SW480 colon adenocarcinoma cells; SW480 DNA re-replication, Hoechst DNA content imaging, 48 h; Potency, µM (doses to about 46.1 µM), for the others: at the highest dose re-replication activation, hits mostly activators; 340,000 compounds, 1.8% hits; AID 624297, 2012; also: % of control where 0% means no effect; nearly all actives have a fitted effect of over 55% in size
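Compounds, transferred as 23 nL by pin tool, were incubated with cells for 48 hr; DNA content per nucleus was then quantified by Hoechst staining and fluorescence plate imaging.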
PTAP TSG101 blk: qHTS Assay for Iinhibitors of HIV-1 Budding by Blocking the Interaction of PTAP/TSG101 | Fluorescence polarization, FITC-PTAP peptide / Tsg101 binding | Potency, µM (highest dose often 115 µM), for the others: top-dose activity change, negative = inhibition, actives largely listed as inhibitors | 340,000 tested, under 10 active; active = well fitted inhibition curve with a large enough effect in the main read-out, with a control signal flat, not every such curve was filed as active; inconclusive = small, poorly fitted or top-dose-only effect, or effect the other way, or a change in a side signal; inactive = no such curve, though single readings can be large or run the other way; also: % of control where 0% means no effect
Target sequence (Q99816 whole entry, looked up): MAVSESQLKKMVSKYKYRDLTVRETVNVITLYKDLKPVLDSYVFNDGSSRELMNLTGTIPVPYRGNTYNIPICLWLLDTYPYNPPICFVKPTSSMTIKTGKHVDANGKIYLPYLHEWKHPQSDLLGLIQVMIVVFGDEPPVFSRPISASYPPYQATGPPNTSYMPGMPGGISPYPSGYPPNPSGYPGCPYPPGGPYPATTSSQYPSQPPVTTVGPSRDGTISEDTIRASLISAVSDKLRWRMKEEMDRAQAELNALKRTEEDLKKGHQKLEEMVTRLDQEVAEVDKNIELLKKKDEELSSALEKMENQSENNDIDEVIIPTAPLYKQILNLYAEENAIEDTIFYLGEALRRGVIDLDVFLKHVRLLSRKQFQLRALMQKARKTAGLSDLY
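Compounds were pin-transferred onto Tsg101 binding domain (10 uM final) in HEPES pH 7.5 buffer, then FITC-PTAP peptide was added at 50 nM final. After 20 min at RT, polarization reported peptide displacement across a qHTS concentration series.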
The depositor's hits bear a star; i = inactive; ? = inconclusive; . = no result shown; [ ] = remark or other dose. Shown are actives, neighbours in structure and some others; about 6.6% of the full set was active somewhere. Unless noted, calls follow the shape of the dose curve; as a rule, active = well fitted curve in the direction sought with a large enough effect; inconclusive = small, poorly fitted or top-dose-only effect, or another doubt; inactive = no such curve, though single readings can be large; an effect the other way counts as inactive or inconclusive. Potency is read from the fitted curve at half-maximal effect.

SMILES	KB-3-1 cytotox	MCF10A rereplic	RGS4 inhibitor	KB-V1 cytotox	SW480 rerep	PTAP TSG101 blk
Cc1nn(Cc2ccccc2)c(Cl)c1/C=C/C(=O)OC(C(=O)NC(N)=O)C(C)C (stereo unspecified)	i	6.5µM*	2%	i	-39%	6%
COc1ccc(N2CCN(C(=O)CSc3nnc4c(C)cc5cc(C)ccc5n34)CC2)cc1	i	-3%	54%	5.8µM*	-5%	-11%
COc1cc(/C=N/Nc2ccc(F)cc2F)cc(OC)c1O	i	16µM*	-5%	i	0%	0%
Cc1ccc(C(=O)COC(=O)c2cccc(NC(=O)c3ccc([N+](=O)[O-])cc3[N+](=O)[O-])c2)cc1	?	?	-19%	18µM*	26%	-6%
CCN(CC)c1ccc(/C=N/N2CCN(Cc3ccc(Cl)cc3)CC2)c(O)c1	i	15%	-1%[11.4 µM]	i	-7%	-4%
COc1ccc2[nH]c(=O)c(CNc3cccc(C)c3)cc2c1	?	9%	-32%	5.8µM*	1%	-3%
CC1CCN(S(=O)(=O)c2ccc3c(c2)N(CC(=O)N(C)Cc2ccccc2)C(=O)CO3)CC1	.	.	6%	.	.	.
Cc1ccc(N=Nc2c(N)[nH]n3c(=O)cc(C)nc23)cc1	18µM*	?	-4%	23µM*	-15%	-7%
[O-][N+](=NC1C=Cc2ccccc21)C1C=Cc2ccccc21 (stereo unspecified)	?	.	.	i	.	.
O=C(CSc1ccccc1C(=O)NCc1ccccc1)NC1CCCCCCC1	i	23%	-42%	3.3µM*	11%	0%
COc1cccc(-c2cc(NC=O)c3ncc(-c4ccc(OC)c(OC)c4)n3c2)c1	13µM*	.	.	15µM*	.	.
CN1CCN(c2ccccc2NC(=O)c2ccc(-c3ccc(Cl)cc3Cl)o2)CC1	?	?	-2%	?	?	-2%
CCC(=O)c1ccc(OCc2ccc(C(=O)OC)cc2)c(OC)c1	i	-10%	7%[11.4 µM]	?	-5%	6%
CC1=CC(C)(C)Nc2ccc(OC(=O)CN3C(=O)c4ccccc4C3=O)cc21	?	5.8µM*	-36%	i	18µM*	1%
O=C(NCc1ccccn1)c1cc(-c2ccc(Cl)cc2)nc2ccccc12	i	18%	-5%	12µM*	0%	0%
CCCOc1ccc(/C=N/NC(=O)CN2CCCCC2)cc1OCC	i	?	46%	i	?	-5%
COc1ccc(-c2c3c(cc(C)[n+]2[O-])oc2ccc(OC)cc23)cc1	?	16µM*	-9%	10µM*	15%	1%
CCN(CC)CCNC1=NCCn2c1cc1cc(OC)ccc12	i	?	-28%[56.9 µM]	i	?	-3%
CN(C)c1ccc(/C=C2/CCc3ccccc32)cc1	i	.	.	i	.	.
CNC(=O)c1c(NC(=O)c2ccc(S(=O)(=O)N3CCCc4ccccc43)cc2)sc2c1CCN(C)C2	i	21µM*	?	i	?	?
Cc1c(C#N)c(NC(=O)COC(=O)c2cc(Cl)c3c(c2)OCCCO3)n(Cc2ccco2)c1C	i	.	.	i	.	.
CN(Cc1nc(-c2ccncc2)no1)S(=O)(=O)c1ccc(Br)cc1	i	-5%	3%	15µM*	-5%	-2%
N#CCCn1cc(C=C(C#N)C#N)c(-c2ccc(-c3ccccc3)cc2)n1	?	?	?	21µM*	?	1%
COc1ccc(OC)c(NC(=O)CSc2ccnc(=O)[nH]2)c1	i	.	-16%	i	.	.
Cc1nn(CCC(=O)O)c2nc(-c3cccnc3)cc(C(F)(F)F)c12	i	0%	1%	i	3%	-9%
SMILES	KB-3-1 cytotox	MCF10A rereplic	RGS4 inhibitor	KB-V1 cytotox	SW480 rerep	PTAP TSG101 blk
O=C1O/C(=C/c2ccccc2)c2ccccc21	i	-2%	-10%	i	-4%	2%
COc1cc(C(=O)Nc2nc(-c3ccc(Cl)cc3)c(C)s2)ccc1OCC(=O)Nc1ccc(F)cc1	13µM*	?	-3%	?	.	-1%
COc1cccc2c1Oc1ncccc1N(C(=O)CCC(=O)NCCC(C)C)C2	i	.	-5%	i	.	.
Cn1c(C(c2cc3ccccc3n2C)c2cc3ccccc3n2C)cc2ccccc21	18µM*	.	.	?	.	.
Cc1ccc(CN2CC(C(=O)Nc3ccncc3)CC2=O)cc1 (stereo unspecified)	i	-7%	20%	?	-4%	0%
COc1ccc(N2CC(NC(=O)c3ccc(S(=O)(=O)N4CCCCC4)cc3)CC2=O)cc1 (stereo unspecified)	.	.	-11%	.	.	.
O=C(CCc1nc2ccccc2[nH]1)Nc1ccc(F)cc1	i	0%	-24%	12µM*	-6%	-3%
Cc1ncoc1C(=O)Nc1ccc(Oc2ccccc2)cc1	i	3%	-14%	18µM*	-12%	-2%
C#CCN1CCc2onc(-c3ccc(Br)cc3)c2C1=O	?	.	.	18µM*	.	.
Cc1cc(NC(=O)COC(=O)c2ccc(S(=O)(=O)N3CCCC3)cc2)no1	i	16%	4%	i	-26%	-4%
Cc1ccccc1CSCC(=O)c1c(N)n(C)c(=O)n(C)c1=O	i	25%	-9%	i	-10%	-4%
C[C@@H]1[C@H](c2ccccc2)OCCS(=O)(=O)N1Cc1cccc(Cl)c1	i	.	.	?	.	.
OCC1OC(n2cnc3c(NCc4ccccc4O)ncnc32)C(O)C1O (stereo unspecified)	?	?	-43%	10µM*	2.3µM*	-1%
CCOC(=O)N1CCC(NC(=O)c2ccc3c(c2)N=C(CC)c2cc(C)ccc2S3)CC1	7.3µM*	?	4%[11.4 µM]	?	?	-2%
Cc1cc(=O)n(CC(=O)NC(C)c2ccccc2)c2c1c(C)nn2C (stereo unspecified)	i	.	0%	i	.	.
O=C(O)c1cc(/C=C/c2ccc(N3CCOCC3)c([N+](=O)[O-])c2)nc2ccccc12	i	3%	-43%[56.9 µM]	i	-4%	-3%
